Only some compounds are listed: those with a hit (about 1.3% of all), similar ones and a draw of the others.
GC-B act = GC-B (human) receptor activation | activation, % at 10 µM | HEK293-GC-B cells, CNP EC30, cGMP TR-FRET; 0% at EC30 CNP, 100% saturating CNP | 370,000 tested, 0.11% active;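 active = activation at 10 µM reaching about 35% in either raw or pattern-adjusted values, limit read from the data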
Target sequence (P20594 whole entry, looked up): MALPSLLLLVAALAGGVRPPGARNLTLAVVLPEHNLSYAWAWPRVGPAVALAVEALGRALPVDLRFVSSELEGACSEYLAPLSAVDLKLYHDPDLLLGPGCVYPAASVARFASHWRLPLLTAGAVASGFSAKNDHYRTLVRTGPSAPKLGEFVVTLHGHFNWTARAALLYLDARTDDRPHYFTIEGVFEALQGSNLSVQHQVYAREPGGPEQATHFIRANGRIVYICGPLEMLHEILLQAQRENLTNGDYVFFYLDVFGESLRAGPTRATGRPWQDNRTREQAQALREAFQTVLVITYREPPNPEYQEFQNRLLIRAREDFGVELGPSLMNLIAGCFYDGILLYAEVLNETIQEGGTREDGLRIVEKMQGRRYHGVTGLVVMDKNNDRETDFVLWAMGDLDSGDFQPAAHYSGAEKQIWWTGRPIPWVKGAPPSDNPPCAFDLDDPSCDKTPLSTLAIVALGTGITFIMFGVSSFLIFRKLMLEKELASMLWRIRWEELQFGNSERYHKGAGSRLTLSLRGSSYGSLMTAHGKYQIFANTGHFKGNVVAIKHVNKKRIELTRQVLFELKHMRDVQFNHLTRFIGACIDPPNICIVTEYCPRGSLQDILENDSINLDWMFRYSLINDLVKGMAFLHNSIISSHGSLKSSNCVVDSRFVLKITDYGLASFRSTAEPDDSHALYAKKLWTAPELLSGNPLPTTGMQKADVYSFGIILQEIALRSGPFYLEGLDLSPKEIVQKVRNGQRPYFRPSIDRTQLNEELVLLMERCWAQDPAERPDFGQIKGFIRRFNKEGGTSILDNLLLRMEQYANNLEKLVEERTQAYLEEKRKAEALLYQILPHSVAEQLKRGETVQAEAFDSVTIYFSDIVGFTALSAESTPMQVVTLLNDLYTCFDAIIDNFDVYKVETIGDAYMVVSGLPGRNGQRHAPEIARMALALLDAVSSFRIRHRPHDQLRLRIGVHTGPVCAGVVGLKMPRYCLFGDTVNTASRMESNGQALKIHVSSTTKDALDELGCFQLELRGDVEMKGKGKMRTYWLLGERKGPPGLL
ADAM17 inh = inhibitors of human ADAM17; inhibition, % at 6.95 µM; 370,000 tested, 0.83% active; AID 720648; recombinant ADAM17, EDANS/DABCYL FRET peptide cleavage; P78536;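 active = inhibition above the mean of compounds lying between control limits plus 3 SD, set per campaign, cut at about 8.5% in these data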;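 also: 0% = DMSO-only wells as the low control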
ADAM10 inh = inhibits human ADAM10. recombinant ADAM10, EDANS/DABCYL FRET peptide cleavage, 3 h. inhibition, % at 7 µM. 370,000 tested, 0.62% active. AID 720582;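 active = inhibition above a per-campaign cutoff equal to the mean of compounds falling between control-based bounds plus 3 SD, cut at about 20% in these data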;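 also: 0% = DMSO wells while the 100% control is not disclosed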
GC-A act = GC-A (human) enzyme activation; activation, % at 10 µM; HEK293 GC-A cells, cGMP TR-FRET, EC30 ANP; 0% at EC30 ANP, 100% saturating ANP; P16066; 370,000 tested, 0.14% active; AID 1671463; in the data active = activation above about 40%
An asterisk follows results filed as active.

SMILES	GC-B act	ADAM17 inh	ADAM10 inh	GC-A act
CCN(C(=O)CSc1nnc(-c2ccco2)n1CC)c1c(N)n(Cc2ccccc2)c(=O)[nH]c1=O	-9	-3	-8	0
C#CCOCCOCCOCCNc1nc(N2CCN(C(=O)[C@H]([C@@H](C)CC)n3cc(CCCCN)nn3)CC2)nc(N2CCN(C(=O)[C@H](C)n3cc(CCC(=O)O)nn3)CC2)n1	53*	1	0	3
CC(C)c1ccc(N(CC(=O)NCc2ccco2)C(=O)CCC(=O)Nc2ccccn2)cc1	2	-3	3	4
CCCC1(c2ccccc2)NC(=O)N(CC(=O)Nc2cc(S(=O)(=O)N3CCOCC3)ccc2Cl)C1=O (centres undefined)	4	-2	-7	2
N=C1C(c2nc3ccccc3s2)=C(O)CN1Cc1ccccc1	-16	0	3	46*
CC(=O)Nc1cccc(Oc2ncnc3scc(-c4ccc(C)cc4)c23)c1	58*	3	11	55*
O=[N+]([O-])c1cccc2[nH]c(CNc3nc(N4CCOCC4)nc4c3ncn4-c3ccsc3)nc12	3	5	13	7
Cc1cc(NC(C)c2ccccc2)n2ncc(-c3ccccc3)c2n1 (centres undefined)	-6	-80	-321	50*
Cc1ccc(-c2nc3cnccn3c2Nc2ccccc2)o1	32*	-35	-156	19
CC(C)(C)C1CCC2(CC1)C(Nc1cccc(C(F)(F)F)c1)=NC(=S)N2CC#N (centres undefined)	46*	-3	-3	2
CC(=O)Nc1cc(-c2ccccc2Cl)cn2c(-c3ccc(S(C)(=O)=O)cc3)cnc12	43*	-103	-384	17
CC1(C)CC2CC(C)(CN2C(=O)c2cc(-c3ccccc3)on2)C1 (centres undefined)	-3	-1	2	-4
O=C(Nc1cccc(C(F)(F)F)c1)O[C@@H]1CC[C@@]23CCCN2C(=O)CCC[C@H]3C1	-2	3	8	-1
CC(=O)Nc1ccc(S(=O)(=O)N[C@@H](C)C(=O)N2CCN(c3ccccn3)CC2)cc1	4	0	-4	-2
O=C(Nc1nc2c(Br)cc(Br)cc2c(=O)s1)c1ccco1	35*	-3	-3	78*
Nc1c(-c2cccc(Cl)c2)cnn1-c1cccc(C(F)(F)F)c1	-2	8.6*	19	-1
O=C(CN(c1ccc(F)cc1)S(=O)(=O)c1ccccc1)N1CCOCC1	-1	0	2	-2
CCOC(=O)Cc1cc(=O)n2[nH]c(C)c(-c3ccc(OC)cc3)c2n1	51*	-4	-6	49*
O=C(Nc1nc(-c2cccs2)cs1)c1ccc(Cl)cc1	2	6	4	1
Cn1c(N)c(C(=O)COC(=O)c2cc(C3CC3)nc3ccccc23)c(=O)n(C)c1=O	36*	0	-14	6
N#CC1=C(N)Oc2cc(O)ccc2C1c1ccccc1 (centres undefined)	0	-1	-1	57*
COc1cc(C2C(C#N)=C(N)Oc3cc(O)ccc32)cc2c1OCO2 (centres undefined)	0	-1	-3	53*
Cc1c(C(=O)OCC2CCCO2)[nH]c2c1C(=O)CC(c1ccc(N(C)C)cc1)C2 (centres undefined)	1	4	21*	0
O=C1[C@@H]2Cc3c([nH]c4ccccc34)C(c3ccc(Cl)cc3)N2C(=O)CN1CCO (some centres undefined)	-20	-5	2	-45
COCCNC(=O)/C(C#N)=C/c1cccc(/C=C(\C#N)C(=O)NCCOC)c1	25	1	-3	42*
SMILES	GC-B act	ADAM17 inh	ADAM10 inh	GC-A act
O=C(OC1CCOC1=O)C1CCN(S(=O)(=O)c2ccccc2)CC1 (centres undefined)	4	-6	-9	2
COc1cccc(C(O)c2nc(-c3cnn(C)c3)cs2)c1 (centres undefined)	1	-2	-2	1
Cc1ccc(C)c(N(C)C(=O)c2cc3c(=O)[nH]c4ccc(C)cc4c3s2)c1	37*	-4	-9	35
CCC1CCCCN1S(=O)(=O)c1ccc(NC(=O)c2ccncc2)cc1 (centres undefined)	-2	-4	7	-4
O=C(NCc1ccco1)c1ccc(N2CCCCC2)c([N+](=O)[O-])c1	-3	1	-2	0
COc1ccc(CN2CC(=O)N(c3cccc(Cl)c3)C2=S)cc1OC	2	2	11	44*
COc1ccc(C2c3ccc4ccccc4c3Oc3ncn(CCCO)c(=N)c32)cc1 (centres undefined)	-1	4	11	3
Cc1ccc2sc(NC(=O)C3CC3)nc2c1C	0	2	3	55*
O=C(NC1CCCCN(Cc2ccc(OC(F)(F)F)cc2)C1=O)c1cccc(C(F)(F)F)c1 (centres undefined)	-1	-3	2	-2
CCCCCCCCSC1=CC(=O)C(OC)=C(OC)C1=O	8	-4	-7	45*
Cc1ccc(S(=O)(=O)Nc2ccccc2CNc2ccc(Br)cn2)cc1	-14	4	10	-19
N#CCN1C(=S)N=C(Nc2cccc(Cl)c2)C12CCCCC2	2	-1	-3	1
COc1cccc(Oc2cn[nH]c2-c2ccc(O)cc2O)c1	15	-1	16	55*
O=S(Cc1ccc(Br)cc1)Cc1nnc(SCc2c(F)cccc2Cl)n1-c1ccccc1 (centres undefined)	-4	4	7	-14
O=C(CSc1nnc(COc2ccc(Cl)cc2)o1)OC1CCCCC1	17	5	9	76*
CC(=O)C1(O)CCC2C3CC(C)C4=CC(=O)C=CC4(C)C3(F)C(O)CC21C (centres undefined)	-3	2	-4	0
O=C(CSc1nnc(NC(=O)c2ccc(F)cc2)s1)NCc1ccco1	-2	-11	-15	-4
Cc1ccccc1CN(C)C[C@H]1OCc2cnnn2CCCC(=O)N([C@@H](C)CO)C[C@@H]1C	-5	0	-2	-1
CCCc1cc(=O)n2[nH]c(C)c(-c3ccccc3)c2n1	4	-8	-20	5
O=C(Nc1cccc2ccccc12)c1ccccc1NS(=O)(=O)c1cccc2cccnc12	10	-1	-8	3
O=C(Nc1nc2c(F)cc(F)cc2s1)C1CC1	-2	-3	-20	67*
O=C(c1ccc(N2CCOCC2)c([N+](=O)[O-])c1)N1CCN(Cc2ccccc2)CC1	0	0	4	0
O=C(OC1CCOC1=O)C1CCN(S(=O)(=O)c2ccc(Cl)c(C(F)(F)F)c2)CC1 (centres undefined)	51*	-7	0	-2
COc1ccc(NC(=O)Cn2cnc3sc(C)c(S(=O)(=O)N4CCOCC4)c3c2=O)cc1Cl	2	0	11	0
CC(NC(=O)COC(=O)COc1ccc(C(=O)c2ccccc2)cc1)c1ccccc1 (centres undefined)	8	-5	-2	65*
O=C(N/N=C/c1ccc(-c2ccc([N+](=O)[O-])cc2)o1)C(O)c1ccccc1 (centres undefined)	40*	1	1	42*
CCCOc1ccc(C(=O)NNC(=S)NC(=O)CC)cc1	64*	-1	2	3
COc1ccc(S(=O)(=O)N(C)C[C@H]2OCCCC[C@H](C)Oc3ccc(NC(=O)Nc4ccc(F)cc4)cc3C(=O)N([C@H](C)CO)C[C@H]2C)cc1	9	7	14	0
CC(=O)Nc1ccc(Nc2nc(C)c([N+](=O)[O-])c(Nc3ccccc3)n2)cc1	58*	2	10	56*
